Data taken from the supplement of paper PMC10849652.
Of roughly 8,800 targets only a part is listed; those with a hit were picked by preference. About 0.5% of all pairs of compound and target were hits.

Tests used:
Test in all cases: log2 fold change, soluble protein after heating vs DMSO (PISA); higher = thermal stabilisation; K562 lysate, 10 uM; active = over 0.2 and 3.5 SD of the protein, either way, in both replicates (recomputed)
erlotinib = compound: C#Cc1cccc(Nc2ncnc3cc(OCCOC)c(OCCOC)cc23)c1 [erlotinib]
Summary of the method: (§1)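 K562 pellets were dounce-homogenised in PBS pH 7.4 with 1 mM MgCl2, and the crude extract at 1 mg/mL protein was treated with 10 μM compound for 30 min. Aliquots were heated for 3 min across 48°C-58°C, pooled, and brought to 0.5% NP-40 at 4°C; soluble protein was the supernatant after 21,000xg for 90 min. Soluble protein was quantified by TMTpro 16plex LC-MS/MS with channel sums equalised, and reported as log2 fold change in thermal stability against DMSO controls, with values from duplicates.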

[1] = compound: C/C(=N\NC(=O)C1=CC(=CC=C1)S(=O)(=O)N2CCOCC2)/C3=C(C=CC(=C3)Cl)O
Summary of the method: as §1

[2] = compound: C1=CC(=CC=C1C2=NC3=C(N2)C=C(C=C3)C(=O)N)OC4=CC=C(C=C4)Cl
Summary of the method: as §1

[3] = compound: C1=CC2=C(C=CC(=C2)/C=C\3/C(=O)NC(=NCC4=CC=CS4)S3)N=C1
Summary of the method: as §1

[4] = compound: C1=CC2=NC=CN=C2C=C1/C=C/3\C(=O)NC(=O)S3
Summary of the method: as §1

[5] = compound: C1=CC=C(C=C1)C2=NC(=C(N2)C3=CC=NC=C3)C4=CC(=C(C=C4)Cl)O
Summary of the method: as §1

[6] = compound: C1=CC=C2C(=C1)C3=NNC4=CC=CC(=C43)C2=O
Summary of the method: as §1

[7] = compound: C1CCN(C1)C(=O)NC2=CC=CC(=C2)NC3=NC=C(C(=N3)NCCC4=CN=CN4)Br
Summary of the method: as §1

[8] = compound: C1CN(CCC1(CC2=CC=C(C=C2)Cl)N)C3=NC=NC4=C3C=CN4
Summary of the method: as §1

IRAK-1-4 Inhibitor I = compound: C1COCCN1CCN2C3=CC=CC=C3N=C2NC(=O)C4=CC(=CC=C4)[N+](=O)[O-] [IRAK-1-4 Inhibitor I]
Summary of the method: as §1

ibrutinib = compound: C=CC(=O)N1CCC[C@@H](n2nc(-c3ccc(Oc4ccccc4)cc3)c3c(N)ncnc32)C1 [ibrutinib]
Summary of the method: as §1

[9] = compound: CC(=O)c1cnc2ccc(-c3cc(Cl)c(O)c(Cl)c3)nc2c1N[C@H]1CC[C@H](CN(C)C)CC1
Summary of the method: as §1

ralimetinib = compound: CC(C)(C)Cn1c(N)nc2ccc(-c3[nH]c(C(C)(C)C)nc3-c3ccc(F)cc3)nc21 [ralimetinib]
Summary of the method: as §1

[10] = compound: CC(C)(O)CC(=O)NCCn1ccc2ncnc(Nc3ccc(Oc4cccc(C(F)(F)F)c4)c(Cl)c3)c21
Summary of the method: as §1

[11] = compound: CC(C)C1=C2N=C(C=C(N2N=C1)NCC3=CC=CC=C3)NCCCCCCN
Summary of the method: as §1

[12] = compound: CC1=C(C(CC(=O)N1)C2=CC=C(C=C2)C(F)(F)F)C(=O)NC3=C(C=C4C(=C3)C=NN4)F
Summary of the method: as §1

[13] = compound: CC1=C(C2=C(C=C1)C(=O)C3=CC=CC=C3N2CCCN)C
Summary of the method: as §1

[14] = compound: CC1=C(C=C(C=C1)NC(=O)C2=CC(=CC=C2)C(C)(C)C#N)NC3=CC4=C(C=C3)N=CN(C4=O)C
Summary of the method: as §1

[15] = compound: CC1=C(C=C(C=C1)NC(=O)C2=CC(=CC=C2)N(C)C)NC(=O)C3=CC=C(C=C3)O
Summary of the method: as §1

[16] = compound: CC1=CC=C(C=C1)SC2=C3C=C(SC3=CN=C2)C(=O)N
Summary of the method: as §1

Measured: log2 fold change

PLK1 (UniProt P53350)
Sequence of UniProt P53350 (P53350 whole entry, looked up): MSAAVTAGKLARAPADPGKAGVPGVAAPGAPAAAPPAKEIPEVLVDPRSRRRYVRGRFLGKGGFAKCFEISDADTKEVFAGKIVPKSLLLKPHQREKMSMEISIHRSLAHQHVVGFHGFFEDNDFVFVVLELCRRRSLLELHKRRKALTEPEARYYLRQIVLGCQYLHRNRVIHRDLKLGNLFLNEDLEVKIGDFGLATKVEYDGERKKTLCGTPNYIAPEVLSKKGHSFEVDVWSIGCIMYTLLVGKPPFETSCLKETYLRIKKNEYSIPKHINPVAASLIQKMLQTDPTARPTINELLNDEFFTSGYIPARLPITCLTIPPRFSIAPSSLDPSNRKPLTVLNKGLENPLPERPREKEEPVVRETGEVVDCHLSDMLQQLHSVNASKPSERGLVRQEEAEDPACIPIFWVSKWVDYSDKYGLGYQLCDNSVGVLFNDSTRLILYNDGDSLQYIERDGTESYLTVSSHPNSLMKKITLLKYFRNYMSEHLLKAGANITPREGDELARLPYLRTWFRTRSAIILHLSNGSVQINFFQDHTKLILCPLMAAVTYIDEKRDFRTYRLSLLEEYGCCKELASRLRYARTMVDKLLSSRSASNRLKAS
inactive: erlotinib 0.006 | [1] -0.032 | [2] -0.013 | [3] 0.077 | [4] -0.092 | [5] 0 | [6] -0.147 | [7] -0.069 | [8] 0.143 | IRAK-1-4 Inhibitor I -0.141 | ibrutinib -0.004 | [9] 0.069 | ralimetinib 0.009 | [10] 0.015 | [11] 0.068 | [12] 0.022 | [13] -0.019 | [14] 0.032 | [15] 0.036 | [16] -0.014

PRMT8 (UniProt Q9NR22)
inactive: erlotinib 0.01 | [1] -0.003 | [2] 0.009 | [3] -0.046 | [4] -0.015 | [5] 0.024 | [6] -0.031 | [7] -0.012 | [8] 0.013 | IRAK-1-4 Inhibitor I 0.024 | ibrutinib -0.073 | [9] -0.012 | ralimetinib 0.036 | [10] -0.018 | [11] 0.003 | [12] -0.028 | [13] 0.009 | [14] 0.032 | [15] 0.002 | [16] 0.007

PGGT1B (UniProt P53609)
Sequence of UniProt P53609 (P53609 whole entry, looked up): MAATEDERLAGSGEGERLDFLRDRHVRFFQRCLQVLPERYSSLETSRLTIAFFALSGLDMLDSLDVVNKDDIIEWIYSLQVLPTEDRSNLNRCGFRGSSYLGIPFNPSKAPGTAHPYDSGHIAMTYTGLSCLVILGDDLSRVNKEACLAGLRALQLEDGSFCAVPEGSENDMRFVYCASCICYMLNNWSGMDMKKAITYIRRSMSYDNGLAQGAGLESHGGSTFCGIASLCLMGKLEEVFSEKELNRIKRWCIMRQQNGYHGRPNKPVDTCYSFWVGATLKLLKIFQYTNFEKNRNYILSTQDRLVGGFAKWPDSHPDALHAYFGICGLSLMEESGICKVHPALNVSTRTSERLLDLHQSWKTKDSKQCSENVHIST
inactive: erlotinib -0.02 | [1] 0.039 | [2] -0.076 | [3] -0.011 | [4] 0.047 | [5] 0.14 | [6] 0.045 | [7] 0.008 | [8] -0.018 | IRAK-1-4 Inhibitor I -0.006 | ibrutinib -0.018 | [9] 0.004 | ralimetinib -0.015 | [10] 0.03 | [11] -0.092 | [12] 0.002 | [13] 0.032 | [14] -0.039 | [15] -0.011 | [16] 0.007

PFKFB3 isoform 4 (UniProt Q16875)
inactive: erlotinib -0.006 | [1] -0.021 | [2] 0.028 | [3] -0.033 | [4] 0.011 | [5] -0.034 | [6] -0.035 | [7] 0.032 | [8] 0.002 | IRAK-1-4 Inhibitor I 0.004 | ibrutinib -0.015 | [9] 0.11 | ralimetinib 0.044 | [10] -0.003 | [11] 0 | [12] 0.027 | [13] 0.003 | [14] 0.011 | [15] -0.019 | [16] 0.148

PDXDC1 (UniProt Q6P996)
inactive: erlotinib -0.012 | [1] 0.008 | [2] -0.095 | [3] 0.034 | [4] 0.013 | [5] -0.005 | [6] 0.024 | [7] -0.011 | [8] -0.024 | IRAK-1-4 Inhibitor I -0.006 | ibrutinib -0.006 | [9] 0.051 | ralimetinib 0.071 | [10] -0.017 | [11] 0.001 | [12] 0.014 | [13] -0.024 | [14] -0.019 | [15] 0.024 | [16] 0.022

PRIM2 (UniProt P49643)
inactive: erlotinib 0.05 | [1] -0.12 | [2] 0.032 | [3] 0.007 | [4] -0.006 | [5] 0.011 | [6] 0.005 | [7] -0.016 | [8] 0.017 | IRAK-1-4 Inhibitor I 0.027 | ibrutinib 0.067 | [9] -0.05 | ralimetinib 0.041 | [10] -0.025 | [11] -0.001 | [12] 0.015 | [13] -0.043 | [14] 0.028 | [15] 0.054 | [16] 0.009

PRKAR2B (UniProt P31323)
inactive: erlotinib 0 | [1] 0.066 | [2] -0.022 | [3] -0.025 | [4] 0.018 | [5] -0.03 | [6] -0.116 | [7] -0.16 | [8] -0.131 | IRAK-1-4 Inhibitor I -0.016 | ibrutinib -0.017 | [9] 0.008 | ralimetinib 0.007 | [10] -0.01 | [11] 0.022 | [12] 0.015 | [13] -0.004 | [14] 0.027 | [15] 0.031 | [16] 0.03

PCF11 (UniProt O94913)
Sequence of UniProt O94913 (O94913 whole entry, looked up): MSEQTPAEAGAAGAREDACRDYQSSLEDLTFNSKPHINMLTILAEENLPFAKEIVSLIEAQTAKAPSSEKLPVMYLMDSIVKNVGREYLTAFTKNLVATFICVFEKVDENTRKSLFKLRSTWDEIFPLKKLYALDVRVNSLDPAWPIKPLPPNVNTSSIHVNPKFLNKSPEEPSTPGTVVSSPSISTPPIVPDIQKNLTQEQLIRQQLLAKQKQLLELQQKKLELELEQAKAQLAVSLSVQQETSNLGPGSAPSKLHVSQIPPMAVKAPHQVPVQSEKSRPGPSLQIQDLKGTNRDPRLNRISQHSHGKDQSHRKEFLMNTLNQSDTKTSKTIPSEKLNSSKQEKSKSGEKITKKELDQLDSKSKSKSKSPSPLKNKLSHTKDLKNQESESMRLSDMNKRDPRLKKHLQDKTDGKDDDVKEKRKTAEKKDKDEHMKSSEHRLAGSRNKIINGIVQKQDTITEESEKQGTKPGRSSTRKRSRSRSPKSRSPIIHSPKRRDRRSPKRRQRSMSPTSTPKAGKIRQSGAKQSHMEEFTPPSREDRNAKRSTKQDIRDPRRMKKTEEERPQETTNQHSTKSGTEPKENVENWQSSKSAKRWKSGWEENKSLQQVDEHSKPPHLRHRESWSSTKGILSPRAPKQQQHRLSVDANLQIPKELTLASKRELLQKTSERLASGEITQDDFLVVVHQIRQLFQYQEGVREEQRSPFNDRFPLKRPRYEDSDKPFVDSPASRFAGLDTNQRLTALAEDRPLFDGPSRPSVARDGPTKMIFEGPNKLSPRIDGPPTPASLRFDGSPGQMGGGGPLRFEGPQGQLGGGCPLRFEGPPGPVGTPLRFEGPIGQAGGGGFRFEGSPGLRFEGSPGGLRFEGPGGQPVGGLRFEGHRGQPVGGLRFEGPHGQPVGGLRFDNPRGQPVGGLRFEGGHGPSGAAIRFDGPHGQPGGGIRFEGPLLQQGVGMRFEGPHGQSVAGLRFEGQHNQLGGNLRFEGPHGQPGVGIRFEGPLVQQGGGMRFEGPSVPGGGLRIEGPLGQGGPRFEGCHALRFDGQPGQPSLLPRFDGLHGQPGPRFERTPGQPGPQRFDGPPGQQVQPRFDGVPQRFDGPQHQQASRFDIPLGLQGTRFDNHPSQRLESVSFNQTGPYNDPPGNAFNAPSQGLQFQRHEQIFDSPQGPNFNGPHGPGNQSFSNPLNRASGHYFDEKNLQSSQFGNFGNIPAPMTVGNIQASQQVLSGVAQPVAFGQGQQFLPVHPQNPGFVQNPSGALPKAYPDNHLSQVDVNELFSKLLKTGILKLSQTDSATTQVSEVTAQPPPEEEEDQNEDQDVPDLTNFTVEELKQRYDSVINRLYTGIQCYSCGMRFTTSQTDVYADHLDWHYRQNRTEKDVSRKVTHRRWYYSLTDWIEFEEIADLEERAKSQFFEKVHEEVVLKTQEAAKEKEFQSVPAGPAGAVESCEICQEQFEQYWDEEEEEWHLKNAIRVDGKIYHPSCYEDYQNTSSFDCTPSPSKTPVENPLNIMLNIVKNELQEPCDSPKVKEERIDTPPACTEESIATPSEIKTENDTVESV
inactive: erlotinib 0.031 | [1] -0.063 | [2] 0.014 | [3] 0.008 | [4] -0.044 | [5] -0.025 | [6] -0.028 | [7] 0.005 | [8] 0.005 | IRAK-1-4 Inhibitor I -0.017 | ibrutinib -0.027 | [9] -0.006 | ralimetinib -0.005 | [10] -0.02 | [11] 0.022 | [12] 0.03 | [13] -0.02 | [14] -0.021 | [15] 0.045 | [16] -0.02

PCBP3 (UniProt P57721)
Sequence of UniProt P57721 (P57721 whole entry, looked up): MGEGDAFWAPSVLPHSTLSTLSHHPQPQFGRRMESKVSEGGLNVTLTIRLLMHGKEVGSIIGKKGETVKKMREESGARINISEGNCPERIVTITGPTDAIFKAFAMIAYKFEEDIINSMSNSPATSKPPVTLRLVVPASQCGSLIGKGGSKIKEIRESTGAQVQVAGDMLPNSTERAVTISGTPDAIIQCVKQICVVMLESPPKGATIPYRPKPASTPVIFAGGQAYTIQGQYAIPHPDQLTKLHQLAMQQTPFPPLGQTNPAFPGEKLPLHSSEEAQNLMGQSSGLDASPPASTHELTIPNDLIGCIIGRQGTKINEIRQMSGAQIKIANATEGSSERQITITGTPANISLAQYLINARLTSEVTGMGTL
inactive: erlotinib 0.005 | [1] 0.028 | [2] 0.021 | [3] -0.031 | [4] 0.02 | [5] 0.02 | [6] 0.029 | [7] -0.003 | [8] 0.021 | IRAK-1-4 Inhibitor I -0.005 | ibrutinib -0.026 | [9] -0.007 | ralimetinib -0.005 | [10] -0.021 | [11] 0 | [12] -0.04 | [13] -0.006 | [14] 0.053 | [15] -0.02 | [16] -0.028

PPP4R2 (UniProt Q9NY27)
inactive: erlotinib 0.004 | [1] -0.007 | [2] 0.025 | [3] 0.063 | [4] -0.029 | [5] -0.02 | [6] 0.013 | [7] 0.004 | [8] 0.004 | IRAK-1-4 Inhibitor I 0.012 | ibrutinib -0.012 | [9] -0.007 | ralimetinib -0.015 | [10] -0.058 | [11] 0.003 | [12] 0 | [13] 0 | [14] -0.007 | [15] 0.003 | [16] -0.019

PIK3R2 (UniProt O00459)
inactive: erlotinib -0.022 | [1] -0.02 | [2] -0.008 | [3] 0.097 | [4] 0.251 | [5] -0.09 | [6] 0.047 | [7] 0.068 | [8] -0.059 | IRAK-1-4 Inhibitor I -0.01 | ibrutinib -0.041 | [9] 0.242 | ralimetinib 0.11 | [10] 0.029 | [11] -0.028 | [12] 0.008 | [13] 0.01 | [14] 0 | [15] 0.07 | [16] 0.019

PPME1 isoform 4 (UniProt Q9Y570)
inactive: erlotinib -0.002 | [1] -0.006 | [2] 0.023 | [3] -0.005 | [4] -0.035 | [5] 0.017 | [6] 0.065 | [7] 0.013 | [8] 0.01 | IRAK-1-4 Inhibitor I -0.006 | ibrutinib 0.042 | [9] 0.009 | ralimetinib 0.008 | [10] 0.018 | [11] -0.001 | [12] -0.021 | [13] -0.004 | [14] -0.011 | [15] -0.023 | [16] 0.012

PHGDH (UniProt O43175)
Sequence of UniProt O43175 (O43175 whole entry, looked up): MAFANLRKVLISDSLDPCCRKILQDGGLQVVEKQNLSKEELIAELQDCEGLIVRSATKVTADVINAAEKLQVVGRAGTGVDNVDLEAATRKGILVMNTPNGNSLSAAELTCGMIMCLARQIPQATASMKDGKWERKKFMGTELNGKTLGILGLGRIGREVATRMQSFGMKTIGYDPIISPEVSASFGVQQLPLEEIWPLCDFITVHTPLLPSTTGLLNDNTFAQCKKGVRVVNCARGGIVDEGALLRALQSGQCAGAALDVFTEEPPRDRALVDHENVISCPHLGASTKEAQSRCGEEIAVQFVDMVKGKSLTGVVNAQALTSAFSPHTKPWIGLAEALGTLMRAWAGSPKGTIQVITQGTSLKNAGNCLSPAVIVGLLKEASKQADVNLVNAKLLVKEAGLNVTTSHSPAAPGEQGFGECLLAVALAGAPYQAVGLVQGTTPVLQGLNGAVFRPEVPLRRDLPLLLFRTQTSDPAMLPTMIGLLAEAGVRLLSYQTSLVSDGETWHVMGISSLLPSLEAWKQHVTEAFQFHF
inactive: erlotinib 0.033 | [1] 0.155 | [2] 0.05 | [3] -0.222 | [4] -0.092 | [5] -0.012 | [6] 0.04 | [7] 0.045 | [8] 0.021 | IRAK-1-4 Inhibitor I 0.011 | ibrutinib 0.03 | [9] 0.021 | ralimetinib 0.013 | [10] 0.028 | [11] 0.012 | [12] -0.003 | [13] 0.013 | [14] -0.004 | [15] -0.012 | [16] 0.029

PKN1 isoform 2 (UniProt Q16512)
inactive: erlotinib -0.014 | [1] 0.007 | [2] 0.018 | [3] -0.048 | [4] -0.042 | [5] -0.004 | [6] -0.175 | [7] -0.191 | [8] -0.203 | IRAK-1-4 Inhibitor I -0.174 | ibrutinib 0.011 | [9] -0.107 | ralimetinib -0.001 | [10] 0.008 | [11] 0.006 | [12] 0.091 | [13] 0.021 | [14] 0.048 | [15] 0.035 | [16] 0.05

PDCD6IP (UniProt Q8WUM4)
inactive: erlotinib -0.016 | [1] 0.021 | [2] -0.036 | [3] 0 | [4] 0.108 | [5] 0.03 | [6] 0.013 | [7] 0.07 | [8] 0.012 | IRAK-1-4 Inhibitor I -0.094 | ibrutinib -0.056 | [9] 0.042 | ralimetinib -0.066 | [10] -0.004 | [11] 0.078 | [12] 0.009 | [13] 0.004 | [14] -0.037 | [15] 0.02 | [16] -0.03

PPFIA2 (UniProt O75334)
Sequence of UniProt O75334 (O75334 whole entry, looked up): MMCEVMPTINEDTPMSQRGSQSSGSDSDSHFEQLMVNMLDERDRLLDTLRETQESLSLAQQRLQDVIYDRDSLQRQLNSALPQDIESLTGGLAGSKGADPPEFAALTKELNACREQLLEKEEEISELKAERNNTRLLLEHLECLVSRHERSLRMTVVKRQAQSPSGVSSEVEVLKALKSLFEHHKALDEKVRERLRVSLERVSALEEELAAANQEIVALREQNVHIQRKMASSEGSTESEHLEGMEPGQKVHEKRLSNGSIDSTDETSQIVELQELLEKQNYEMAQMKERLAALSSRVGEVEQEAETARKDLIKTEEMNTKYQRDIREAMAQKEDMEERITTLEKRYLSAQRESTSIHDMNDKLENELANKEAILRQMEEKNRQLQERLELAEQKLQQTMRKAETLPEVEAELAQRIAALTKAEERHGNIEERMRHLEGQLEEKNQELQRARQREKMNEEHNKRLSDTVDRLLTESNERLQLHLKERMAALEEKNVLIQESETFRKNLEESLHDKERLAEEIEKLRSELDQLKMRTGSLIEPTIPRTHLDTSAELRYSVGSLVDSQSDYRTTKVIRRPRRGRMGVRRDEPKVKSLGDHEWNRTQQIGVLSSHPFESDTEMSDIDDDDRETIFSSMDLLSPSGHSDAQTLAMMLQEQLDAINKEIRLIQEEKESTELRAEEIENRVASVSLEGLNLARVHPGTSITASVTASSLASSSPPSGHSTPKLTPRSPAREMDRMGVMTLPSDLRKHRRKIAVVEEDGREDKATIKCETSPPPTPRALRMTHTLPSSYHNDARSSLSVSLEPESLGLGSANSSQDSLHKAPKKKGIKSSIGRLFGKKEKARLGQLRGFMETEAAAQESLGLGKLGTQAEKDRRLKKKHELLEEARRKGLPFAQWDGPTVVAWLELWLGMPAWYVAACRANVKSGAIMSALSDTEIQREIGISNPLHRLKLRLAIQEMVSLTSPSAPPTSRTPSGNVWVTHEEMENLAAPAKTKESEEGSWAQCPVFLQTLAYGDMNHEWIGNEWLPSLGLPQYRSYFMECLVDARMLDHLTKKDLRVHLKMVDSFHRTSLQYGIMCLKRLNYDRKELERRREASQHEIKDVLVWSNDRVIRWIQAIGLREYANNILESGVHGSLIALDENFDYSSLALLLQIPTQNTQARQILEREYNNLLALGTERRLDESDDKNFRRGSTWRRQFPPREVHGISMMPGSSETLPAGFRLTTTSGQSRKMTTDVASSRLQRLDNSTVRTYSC
inactive: erlotinib 0.019 | [1] -0.005 | [2] 0.02 | [3] -0.004 | [4] 0.065 | [5] 0.012 | [6] -0.006 | [7] 0.02 | [8] -0.074 | IRAK-1-4 Inhibitor I -0.022 | ibrutinib -0.013 | [9] 0.01 | ralimetinib 0.085 | [10] 0.015 | [11] 0.006 | [12] 0.041 | [13] 0.02 | [14] 0.047 | [15] 0.033 | [16] -0.022
